Data reported in PubChem BioAssay (NCATS).
Results filed as inconclusive are left out. A call without a number means that no potency is given here. Values without a mark were called inactive. The source made the active and inactive calls. The call rests on the fitted dose curve; in most records, active means well fitted curve in the direction sought with a large enough effect; inconclusive means small, poorly fitted or top-dose-only effect, or another doubt; inactive means no such curve, though single readings can be large; an effect the other way counts as inactive or inconclusive. Peptide text beside a SMILES is read from it.

Key:
[1] = target: Cellular tumor antigen p53 (Homo sapiens) (UniProt P04637); assay: Primary qHTS for small molecule compounds that upregulate eGFP-tagged delta133p53alpha (in N-terminal) cells. (AID 2060322); conditions: NCI-H358 eGFP-delta133p53alpha fluorescence, 24 h; activation: hits give high values; further: nearly all actives have a fitted effect of over 75% in size; further: potency means the concentration at half of the fitted maximal effect
Chain of Cellular tumor antigen p53 (Homo sapiens) (P04637 whole entry, looked up): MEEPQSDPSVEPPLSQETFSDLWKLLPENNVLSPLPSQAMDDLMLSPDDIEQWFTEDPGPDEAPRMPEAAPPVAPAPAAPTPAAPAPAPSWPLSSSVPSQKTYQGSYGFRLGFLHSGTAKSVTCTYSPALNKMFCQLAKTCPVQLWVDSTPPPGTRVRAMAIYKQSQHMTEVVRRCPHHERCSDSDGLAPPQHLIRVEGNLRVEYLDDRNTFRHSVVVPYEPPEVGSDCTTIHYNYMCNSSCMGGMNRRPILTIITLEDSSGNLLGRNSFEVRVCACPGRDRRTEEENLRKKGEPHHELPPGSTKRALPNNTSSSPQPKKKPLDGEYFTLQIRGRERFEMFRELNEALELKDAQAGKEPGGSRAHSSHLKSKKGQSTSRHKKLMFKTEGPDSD
Outline: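 NCI-H358 cells pre-induced 24 h with 10 ng/ml doxycycline to express N-terminal eGFP-delta133p53alpha, then dosed 24 h at 37C without doxycycline; fixed, Hoechst-stained, GFP intensity by laser scanning cytometry, normalized to DMSO (0%) and 57.5 uM 5-azacytidine (100%).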

[2] = target: Aldehyde dehydrogenase, mitochondrial (Homo sapiens) (UniProt P05091); assay: qHTS for Inhibitors of the Aldehyde Dehydrogenase Family (ALDH2) Primary screen (AID 2061308); conditions: ALDH2 enzyme inhibition qHTS, 1536-well; series mostly up to 56 µM; further: nearly all actives have a fitted effect of over 55% in size
[3] = target: Retinaldehyde dehydrogenase 3 (Homo sapiens) (UniProt P47895); assay: qHTS for Inhibitors of the Aldehyde Dehydrogenase Family (ALDH1A3) Primary screen (AID 2061315); conditions: ALDH inhibition qHTS; series mostly up to 56 µM; further: potency means the concentration at half of the fitted maximal effect

Row | Structure (SMILES) | activation [1] [%] | Potency [2] | Potency [3] | activity change, negative = inhibition [2] | activity change, negative = inhibition [3] | Potency [1]
1 | COc1ccccc1NC(=O)OCC1CCN(C(=O)OC(C)(C)C)CC1 | -5.67 | inactive | inactive |  |  | 
2 | CC(=O)N1CCN(NC(=O)c2ccc(F)cc2)CC1 | -2.39 | inactive | inactive |  |  | 
3 | C/C=C(\C)C(=O)O[C@H]1[C@H](O)[C@]2(COC(C)=O)[C@H](O)C[C@]3(C)C(=CCC4[C@@]5(C)CC[C@H](O[C@@H]6O[C@H](C(=O)O)[C@@H](O[C@@H]7O[C@H](CO)[C@@H](O)[C@H](O)[C@H]7O)[C@H](O)[C@H]6O[C@@H]6O[C@H](CO)[C@@H](O)[C@H](O)[C@H]6O)[C@](C)(CO)C5CC[C@]43C)[C@@H]2CC1(C)C (stereo partly drawn) | -8.4 | inactive | inactive |  |  | 
4 | c1ccc(-c2cnn3cc(-c4ccc(OCCN5CCOCC5)cc4)cnc23)cc1 | -17 | inactive | inactive |  |  | 
5 | CC1=C(C)C(=O)OC(C(C)C2CCC3C4CC=C5CC(OC6OC(COC7OC(CO)C(O)C(O)C7O)C(O)C(O)C6O)CC(O)C5(C)C4CCC23C)C1 (stereo not drawn) | 9.16 | inactive | inactive |  |  | 
6 | COC(=O)C[C@@H]1C(C(=O)O)=CO[C@@H](O[C@@H]2O[C@H](CO)[C@@H](O)[C@H](O)[C@H]2O)/C1=C\COC(=O)/C=C\c1ccccc1 | 26 | inactive | inactive |  |  | 
7 | C[C@@H](NC(=O)c1ccc(C#Cc2cccc(F)c2)cn1)C(C)(C)O | -4.33 | inactive | inactive |  |  | 
8 | COC(=O)C1(C)CCC2(C(=O)O)CCC3(C)C(=CCC4C5(C)CC(O)C(OC6OCC(O)C(O)C6O)C(C)(CO)C5CCC43C)C2C1 (stereo not drawn) | -6.11 | inactive | inactive |  |  | 
9 | CN1CCN(C(=O)c2cc3cc(Cl)ccc3[nH]2)CC1 | -0.893 | inactive | inactive |  |  | 
10 | C[C@@]1(O)[C@H](O)[C@@H](CO)O[C@H]1n1cnc2c(=O)[nH]c(N)nc21 | -12.3 | inactive | inactive |  |  | 
11 | CC1CC(O)C2(OC1=O)OC1C(O)C3C4CCC5CC(OC6OC(CO)C(O)C(O)C6OC6OC(C)C(O)C(O)C6O)CCC5(C)C4CCC3(C)C1C2C (stereo not drawn) | -0.893 | inactive | inactive |  |  | 
12 | C[C@@H](O)[C@H](N)C(=O)N1CCC[C@H]1C(=O)N1CCC[C@H]1C(=O)N[C@H](C(N)=O)[C@@H](C)O (H-TPPT-NH2) | 1 |  |  | 5.09% [at 11.2 µM] | -29.1% [at 11.2 µM] | 
13 | Nc1nonc1C(=Nc1ccc(F)c(Cl)c1)NO | -6.33 | inactive | inactive |  |  | 
14 | c1ccc(Cc2ncc3c(n2)CCNCC3)cc1 | 7 | inactive | inactive |  |  | 
15 | CC(=O)O[C@H]1C[C@@H](O)C(C)(C)C2C[C@@H](OC(C)=O)[C@]3(C)C(CC[C@@]4(C)[C@H](c5ccoc5)OC(=O)[C@H]5O[C@]543)[C@]21C (stereo partly drawn) | 11.6 | inactive | inactive |  |  | 
16 | O=c1c2cccnc2n(-c2cccc([N+](=O)[O-])c2)c(=O)n1Cc1ccncc1 | -20 | inactive | inactive |  |  | 
17 | CC(=O)O[C@@H]1[C@H](O[C@@H]2O[C@H](CO)[C@@H](O)[C@H](O)[C@H]2O)[C@@H](O[C@@H]2O[C@@H](C)[C@H](O)[C@@H](O[C@@H]3O[C@H](CO)[C@@H](O)[C@H](O)[C@H]3O)[C@H]2O)[C@H](OC(=O)[C@]23CCC(C)(C)C[C@H]2C2=CCC4[C@@]5(C)C[C@H](O)[C@H](O[C@@H]6O[C@H](C(=O)O)[C@@H](O)[C@H](O)[C@H]6O)[C@@](C)(C(=O)O)C5CC[C@@]4(C)[C@]2(C)CC3)O[C@@H]1C (stereo partly drawn) | 2.29 |  |  | 6.2% [at 11.2 µM] | -6.53% [at 11.2 µM] | 
18 | O=C(O)CCc1c(C(=O)O)[nH]c2cc(Cl)cc(Cl)c12 | 3 | inactive | inactive |  |  | 
19 | CC1CC[C@]2(C(=O)O)CC[C@]3(C(=O)O)C(=CCC4[C@@]5(C)CC[C@H](O[C@@H]6O[C@H](CO)[C@@H](O)[C@H](O)[C@H]6O)C(C)(C)C5CC[C@]43C)C2C1C (stereo partly drawn) | 0.893 | inactive | inactive |  |  | 
20 | CCC(C)C(=O)O[C@@H]1[C@@H](O)[C@@H](O[C@H]2O[C@H](CO)[C@@H](O)[C@H](O)[C@H]2O)O[C@H](CO)[C@H]1O (stereo partly drawn) | -2.29 | inactive | inactive |  |  | 
21 | CC(=O)OC1C[C@]2(C)C(O)CC(C)=C[C@H](OC(=O)c3ccc(O)cc3)C2[C@]1(O)C(C)C (stereo partly drawn) | -20.6 | inactive | inactive |  |  | 
22 | CC(C)(O)C1CCC(C)(C2CCC3(C)C4CCC5C(C)(C(=O)OC6OC(CO)C(O)C(O)C6O)C(O)CC(O)C56CC46CCC23C)O1 (stereo not drawn) | -11.5 | inactive | inactive |  |  | 
23 | C=C1CCC2C(C)(C)CCC[C@]2(C)[C@H]1C/C=C(\CO)C(=O)C(=O)O (stereo partly drawn) | -6.87 | inactive | inactive |  |  | 

Row | Structure (SMILES) | activation [1] [%] | Potency [2] | Potency [3] | activity change, negative = inhibition [2] | activity change, negative = inhibition [3] | Potency [1]
24 | CC(C)=CCC/C(C)=C/Cc1ccc(O)c(C2OC(=O)c3cc(C(=O)O)cc(O)c32)c1O (stereo not drawn) | -1.53 | inactive | inactive |  |  | 
25 | COC(=O)C1=CO[C@@H](O)C2C(CO)=CCC12 (stereo partly drawn) | 23 | inactive | inactive |  |  | 
26 | CC(=O)O[C@@H]1[C@H](O[C@@H]2O[C@@H](CO)[C@H](O)[C@H]2O)[C@@H](O[C@@H]2O[C@@H](C)[C@H](O[C@@H]3OC[C@@H](O)[C@H](O)[C@H]3O)[C@@H](O)[C@H]2O)[C@H](OC(=O)[C@]23CCC(C)(C)C[C@H]2C2=CCC4[C@@]5(C)CC[C@H](O[C@@H]6O[C@H](C(=O)O)[C@@H](O)[C@H](O)[C@H]6O[C@@H]6O[C@H](CO)[C@H](O)[C@H](O)[C@H]6O)[C@@](C)(C=O)C5CC[C@@]4(C)[C@]2(C)CC3)O[C@@H]1C (stereo partly drawn) | -13.7 |  |  | 4.21% [at 11.2 µM] | 3.44% [at 11.2 µM] | 
27 | CC1OC(OC2C(OC3C(O[C@H]4CC[C@@]5(C)C(CC[C@]6(C)C5CC=C5C7CC(C)(C)CC(O)[C@]7(C)CC[C@]56C)C4(C)C)OC(C(=O)O)C(O)C3O)OCC(O)C2O)C(O)C(O)C1O (stereo partly drawn) | 3.57 | inactive | inactive |  |  | 
28 | CS/C=C/C(=O)O[C@@H]1CCC2=CC(=O)C(=C(C)C)C[C@]2(C)[C@H]1C | -1.79 | inactive | inactive |  |  | 
29 | COc1ccc(O[C@@H]2O[C@H](CO)[C@@H](O)[C@H](O)[C@H]2O)cc1OC | -17 | inactive | inactive |  |  | 
30 | COc1ccc(-c2ccccc2)cc1NS(=O)(=O)c1cc(Cl)cc(Cl)c1O | -8.33 | inactive | inactive |  |  | 
31 | COc1cc(/C=C/C(=O)OC2[C@H](O)CC(O)(C(=O)O)C[C@H]2O)ccc1O (stereo partly drawn) | 7.63 | inactive | inactive |  |  | 
32 | C=C1C(O)C(OC(=O)c2ccccc2)C2C(C)(C(=O)O)CCCC2(C)C1CC/C(C)=C\CO (stereo not drawn) | 11.5 | inactive | inactive |  |  | 
33 | COc1ccccc1CC(C(=O)O)N(C)C(=O)c1ccccc1 (stereo not drawn) | -8.04 | inactive | inactive |  |  | 
34 | O=C(/C=C/c1ccc(O)cc1)OC[C@]12O[C@H]1[C@@H](O)[C@@H]1C=CO[C@@H](O[C@@H]3O[C@H](CO)[C@@H](O)[C@H](O)[C@H]3O)[C@@H]12 | 18.3 | inactive | inactive |  |  | 
35 | CC1CCC23COC(=O)C2=CC(O)CC3C1(C)CCC1=CC(=O)OC1O (stereo not drawn) | 0.763 | inactive | inactive |  |  | 
36 | COc1ccccc1-c1ccc(-c2cn(C(=O)N3CCCCC3Cc3ccccc3)nn2)cc1 (stereo not drawn) | -5 | inactive | inactive |  |  | 
37 | C/C=C(\C)C(=O)OC[C@H]1O[C@H](O[C@H]2O[C@H](CO)[C@@H](OC(=O)/C(C)=C/C)[C@H](O)[C@H]2O[C@@H]2O[C@H](CO)[C@@H](O)[C@H](O)[C@H]2O)[C@H](O[C@@H]2O[C@H](CO)[C@@H](O)[C@H](O)[C@H]2O)[C@@H](O)[C@@H]1O | -4.46 | inactive | inactive |  |  | 
38 | CCN1CCN(Cc2ccc(NC(=O)c3ccc(C)c(Oc4ccnc5[nH]ccc45)c3)cc2C(F)(F)F)CC1 |  | inactive | inactive |  |  | 14.8 µM (active)
39 | Nc1nc2c(c(=O)[nH]1)C[C@@H](CCc1ccc(C(=O)N[C@@H](CCC(=O)O)C(=O)O)cc1)CN2 | 8.33 | inactive | inactive |  |  | 
40 | C=C1[C@@H]2CC[C@@H]3[C@@](CCC4C(C(=O)O)(C(=O)O)C[C@@H](O[C@@H]5O[C@H](CO)[C@@H](O)[C@H](O)[C@H]5OC(=O)CC(C)C)C[C@]43C)(C2)[C@H]1O (stereo partly drawn) | -16 | inactive | inactive |  |  | 
41 | Cc1ccc(C2(COC(=O)C(C)C)CO2)c(OC(=O)C(C)C)c1 (stereo not drawn) | 3.82 | inactive | inactive |  |  | 
42 | C/C(=C/CO)CC[C@H]1[C@]2(C)C[C@H](O)CC(C)(C)[C@H]2CC[C@]1(C)O | -9.92 | inactive | inactive |  |  | 
43 | C=C1CCC2(OC1)OC1CC3C4CC=C5CC(O)CC(O[C@@H]6OC[C@@H](O)[C@H](O)[C@H]6O)C5(C)C4CCC3(C)C1(O)C2C (stereo partly drawn) | 5.34 | inactive | inactive |  |  | 
44 | CC1CC(=O)C2=C(CCC3(O)C(O)c4c(O)cccc4C(=O)C23O)C1 (stereo not drawn) | 12.2 | inactive | inactive |  |  | 
45 | COC(=O)C1=CO[C@@H](O[C@@H]2O[C@H](CO)[C@@H](O)[C@H](O)[C@H]2O)[C@@H]2[C@@H](C)[C@@H](OC(=O)/C=C/c3ccccc3)[C@@H](O)[C@H]12 | -5.34 | inactive | inactive |  |  | 
46 | CCN(CC)CCCCCCNc1cc(OC)cc2c(C)ccnc12 | -2.86 | inactive | 2.51 µM (active) |  |  | 
